Holding throughout (details): treatment time: 24 h
The test system of test [1] is A549-ACTB-RAB5A. Kind of test: lowest phenotypically active concentration; higher = less potent. The procedure, abridged: (§1)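 Each of fifteen gene-edited A549, HepG2 and WPMY1 reporter lines, marked with BFP for segmentation and GFP and RFP/FusionRed, was treated in four wells at 0.3, 1, 3 or 9 µM for 24 h prior to live imaging. Normalisation of per-well live-cell features used solvent control wells. Deviation needed ≥3 of 4 wells beyond the 95th percentile of control Euclidean distances, and reproducibility needed a median replicate Pearson correlation above the 95th percentile of non-replicates. Both were required for phenotypic activity.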

Test [2] has as its system A549-CANX-COX4. The description is as above. The procedure, abridged: as §1
In test [3] the test system is A549-GM130-SQSTM1. Described as above. The procedure, abridged:
as §1

The test system of test [4] is HepG2-TP53BP1-CLTA. The description is as above. The procedure, abridged:
as §1

The test system of test [5] is HepG2-TUBA1B-RELA. The test is described as above. The procedure, abridged:
as §1

Test [6] relates to A549-ACTB-RAB5A. The test is described as follows: phenotypically active (imaging signature differs from DMSO and reproducible) at any of 0.3-9 uM (binary (1 = active, 0 = inactive)); higher = active. The gist of the method: as §1
The test system of test [7] is A549-CANX-COX4. The description is as above. The procedure, abridged:
as §1

Test [8] relates to A549-GM130-SQSTM1. The description is as above. The gist of the method: as §1
In a further test the test system is A549-TP53BP1-CLTA. The test is described as above. The procedure, abridged:
as §1

In another test the test system is A549-TUBA1B-RELA. Described as above. The gist of the method:
as §1

The next test deals with HepG2-ACTB-RAB5A. The description is as above. The procedure, abridged:
as §1

Another test deals with HepG2-CANX-COX4. Described as above. The gist of the method: as §1
The next test has as its system HepG2-GM130-SQSTM1. The test is described as above. The procedure, abridged:
as §1

Test [9] relates to HepG2-TP53BP1-CLTA. Described as above. The procedure, abridged:
as §1

For test [10], the system named is HepG2-TUBA1B-RELA. The test is described as above. The gist of the method:
as §1

For another test, the system named is WPMY1-ACTB-RAB5A. Described as above. The gist of the method:
as §1

For another test, the system named is WPMY1-CANX-COX4. The test is described as above. The gist of the method:
as §1

Another test concerns WPMY1-GM130-SQSTM1. The description is as above. The gist of the method: as §1
The test system of the next test is WPMY1-TP53BP1-CLTA. Described as above. The procedure, abridged:
as §1

The test system of the next test is WPMY1-TUBA1B-RELA. Described as above. The procedure, abridged: as §1

With `O=C1Nc2ccc(F)cc2C1=C1Nc2ccccc2C1=NO` [5'-Fluoroindirubinoxime], the “lowest phenotypically active concentration” value in the test with A549-ACTB-RAB5A [1], in the test on A549-CANX-COX4 [2], in the test with A549-GM130-SQSTM1 [3], with HepG2-TP53BP1-CLTA [4] and in the test on HepG2-TUBA1B-RELA [5] was 1 µM each time. In addition, the phenotypically active in the test with A549-ACTB-RAB5A [6], with A549-CANX-COX4 [7], with A549-GM130-SQSTM1 [8], with A549-TP53BP1-CLTA, in the test with A549-TUBA1B-RELA and in the test on HepG2-ACTB-RAB5A was 1 (active) in each case. Further, the phenotypically active in the test on HepG2-CANX-COX4, in the test with HepG2-GM130-SQSTM1, in the test on HepG2-TP53BP1-CLTA [9], in the test on HepG2-TUBA1B-RELA [10], in the test on WPMY1-ACTB-RAB5A and in the test on WPMY1-CANX-COX4 was 1 (active) in each case. Also, the phenotypically active in the test with WPMY1-GM130-SQSTM1, in the test with WPMY1-TP53BP1-CLTA and in the test with WPMY1-TUBA1B-RELA was 1 (active) throughout.

Take `CN(C)C1CCN(C(=O)c2ccc(NC(=O)Nc3ccc(-c4nc(N5CCOCC5)nc(N5CCOCC5)n4)cc3)cc2)CC1`: the “lowest phenotypically active concentration” value in the test with A549-ACTB-RAB5A [1], in the test with A549-CANX-COX4 [2], in the test with A549-GM130-SQSTM1 [3], in the test on HepG2-TP53BP1-CLTA [4] and with HepG2-TUBA1B-RELA [5] was at most 0.3 µM each time. The phenotypically active in the test with A549-ACTB-RAB5A [6], in the test with A549-CANX-COX4 [7], in the test on A549-GM130-SQSTM1 [8], in the test on A549-TP53BP1-CLTA, in the test with A549-TUBA1B-RELA and with HepG2-ACTB-RAB5A was 1 (active) in each case. The phenotypically active in the test with HepG2-CANX-COX4, in the test with HepG2-GM130-SQSTM1, in the test with HepG2-TP53BP1-CLTA [9], with HepG2-TUBA1B-RELA [10], in the test with WPMY1-ACTB-RAB5A and in the test with WPMY1-CANX-COX4 was 1 (active) in each case. For the same compound, the phenotypically active with WPMY1-GM130-SQSTM1, in the test with WPMY1-TP53BP1-CLTA and in the test on WPMY1-TUBA1B-RELA was 1 (active) each time.

Regarding `CCCCc1oc2ccccc2c1C(=O)c1cc(I)c(OCCN(CC)CC)c(I)c1` [amiodarone], the “lowest phenotypically active concentration” value amounted to 3 µM in the test on A549-ACTB-RAB5A [1]; 9 µM in the test with A549-CANX-COX4 [2]; 9 µM in the test on A549-GM130-SQSTM1 [3]; 9 µM in the test on HepG2-TP53BP1-CLTA [4]; 3 µM in the test on HepG2-TUBA1B-RELA [5]. Moreover, the phenotypically active in the test on A549-ACTB-RAB5A [6], with A549-CANX-COX4 [7], in the test with A549-GM130-SQSTM1 [8], in the test on A549-TP53BP1-CLTA, with A549-TUBA1B-RELA and with HepG2-ACTB-RAB5A was 1 (active) in each case. Besides, the phenotypically active with HepG2-CANX-COX4, with HepG2-GM130-SQSTM1, in the test with HepG2-TP53BP1-CLTA [9], in the test on HepG2-TUBA1B-RELA [10], in the test on WPMY1-ACTB-RAB5A and in the test on WPMY1-CANX-COX4 was 1 (active) in each case. Further, the phenotypically active in the test with WPMY1-GM130-SQSTM1, with WPMY1-TP53BP1-CLTA and with WPMY1-TUBA1B-RELA was 1 (active) in each case.

On to `CCC(=O)N1CCN(c2ccc(-n3c(=O)ccc4cnc5ccc(-c6cnc7ccccc7c6)cc5c43)cc2C(F)(F)F)CC1` [Torin 1], for which the “lowest phenotypically active concentration” value with A549-ACTB-RAB5A [1], in the test on A549-CANX-COX4 [2], in the test with A549-GM130-SQSTM1 [3], with HepG2-TP53BP1-CLTA [4] and with HepG2-TUBA1B-RELA [5] was at most 0.3 µM in each case. For the same compound, the phenotypically active in the test with A549-ACTB-RAB5A [6], in the test on A549-CANX-COX4 [7], with A549-GM130-SQSTM1 [8], in the test with A549-TP53BP1-CLTA, in the test with A549-TUBA1B-RELA and with HepG2-ACTB-RAB5A was 1 (active) in each case. Also, the phenotypically active in the test with HepG2-CANX-COX4, with HepG2-GM130-SQSTM1, in the test on HepG2-TP53BP1-CLTA [9], in the test on HepG2-TUBA1B-RELA [10], in the test with WPMY1-ACTB-RAB5A and in the test with WPMY1-CANX-COX4 was 1 (active) each time. Moreover, the phenotypically active in the test with WPMY1-GM130-SQSTM1, with WPMY1-TP53BP1-CLTA and in the test with WPMY1-TUBA1B-RELA was 1 (active) each time.

In the case of `COc1cc2c(Nc3ccc(Br)cc3F)ncnc2cc1OCC1CCN(C)CC1` [vandetanib], the “lowest phenotypically active concentration” value with A549-ACTB-RAB5A [1] was determined as 1 µM; with A549-CANX-COX4 [2], 3 µM; with A549-GM130-SQSTM1 [3], 1 µM; in the test with HepG2-TP53BP1-CLTA [4], 3 µM; with HepG2-TUBA1B-RELA [5] it was 1 µM. For the same compound, the phenotypically active in the test on A549-ACTB-RAB5A [6], in the test on A549-CANX-COX4 [7], in the test with A549-GM130-SQSTM1 [8], with A549-TP53BP1-CLTA, in the test on A549-TUBA1B-RELA and in the test on HepG2-ACTB-RAB5A was 1 (active) each time. The phenotypically active in the test on HepG2-CANX-COX4, in the test with HepG2-GM130-SQSTM1, in the test on HepG2-TP53BP1-CLTA [9], in the test with HepG2-TUBA1B-RELA [10], in the test with WPMY1-ACTB-RAB5A and in the test on WPMY1-CANX-COX4 was 1 (active) in each case. Moreover, the phenotypically active with WPMY1-GM130-SQSTM1, with WPMY1-TP53BP1-CLTA and with WPMY1-TUBA1B-RELA was 1 (active) throughout.

The values above are taken from the supplement of paper PMC7411054.
